Screens: PubChem, several laboratories
Lmaj promast = Leishmania major promastigote growth inhibition. 9% of 200,000 active. AID 1063. inhibition, % at 10 µM. Leishmania major promastigotes, resazurin fluorescence viability; in the data active = inhibition above about 50%;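 note: promastigotes grown with compound for 44 hours at 28 °C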
ROMK primary = modulates human ROMK potassium channel activity; P48048; Tet-inducible ROMK, thallium flux fluorescence; actives lie on both sides; B-score at 10 µM; 2% of 130,000 active; AID 1918;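 active = signal ratio slope over the read window, or its plate-corrected B-score, at least 3 SD from the plate mean, either direction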;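 note: B-score of the F/F0 ratio slope over 7 to 12 s after thallium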
Target sequence (P48048 whole entry, looked up): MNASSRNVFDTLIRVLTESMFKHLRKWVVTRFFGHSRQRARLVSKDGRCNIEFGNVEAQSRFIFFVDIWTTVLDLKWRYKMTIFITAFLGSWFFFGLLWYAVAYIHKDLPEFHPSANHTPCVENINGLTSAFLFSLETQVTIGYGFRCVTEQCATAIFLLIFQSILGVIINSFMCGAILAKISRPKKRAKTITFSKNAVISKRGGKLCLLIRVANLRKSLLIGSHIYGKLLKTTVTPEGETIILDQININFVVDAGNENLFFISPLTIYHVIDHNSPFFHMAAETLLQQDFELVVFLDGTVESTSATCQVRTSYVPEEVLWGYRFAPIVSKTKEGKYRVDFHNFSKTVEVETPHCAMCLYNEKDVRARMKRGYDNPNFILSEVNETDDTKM
KCC2 mod = modulates chloride dependent transport by human KCC2; Q9H2X9; KCC2 cells, thallium flux FluoZin-2 fluorescence; B-score of Tl+ flux slope (higher = more flux/activation; lower = inhibition) at 10 µM; 2.2% of 190,000 active;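 active = thallium flux slope and its plate-corrected score both differing from the plate sample mean at a set confidence after two filtering rounds, in either direction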;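 note: slope of fluorescence scaled to starting intensity during 10 to 20 s after thallium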
WT yeast gro inh = growth inhibition of WT yeast, mitochondrial fusion screen. mitochondrial fusion phenotypic screen, WT strain. inhibition, % at 10 µM. 2.1% of 190,000 active. AID 1362; in the data active = inhibition above about 58%; tested in S. cerevisiae
INS promoter inh = TRM-6 insulin promoter activity inhibition | TRM-6 cells (human fetal islet line), insulin promoter-eGFP reporter, imaging; reporter expression induced with tamoxifen | inhibition, % at 2 µM | 0.9% of 130,000 active;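 active = inhibition above the mean plus 3 SD, with well images judged a real hit on visual review, cut at about 60% in these data, passing the limit was not always enough; inconclusive = inhibition over the cutoff but images rejected on review; inactive = inhibition not above the cutoff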
Insulin prom up = MIN6 insulin promoter up-regulation. 0.3% of 190,000 active. MIN6 insulin promoter-GFP reporter, high-content imaging; hits give high values. z-score at 5 µM;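 active = z-score above 3 at 5 µM with at least 500 cells counted in the well; inconclusive = wells under 500 cells, flagged as cytotoxic or low count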
Numbers without * were called inactive; ? = inconclusive; . = not tested or not shown. Rows were chosen to be rich in hits. Some 12% of all compounds tested hit in one or more screens of this group.

SMILES	Lmaj promast	ROMK primary	KCC2 mod	WT yeast gro inh	INS promoter inh	Insulin prom up
CC1CCCCC1NC(=S)NC(=O)c1sc2ccccc2c1Cl (stereo not drawn)	2.0	-0.0248	2.07	22.4	.	-0.37
CCOc1ccc2nc(N3C(=O)/C(=C/c4ccccc4)NC3=S)sc2c1	-1.8	.	61.6*	-6.0	.	-0.58
Cc1ccc(C(=O)Nc2ccc(C(=O)N/N=C/c3c[nH]c4ccccc34)cc2)cc1	73.2*	0.261	-0.841	-0.8	16.7	-0.1
CC/C(=N\NC(=O)OC)c1ccc(OC(F)F)cc1	5.7	0.0629	1.4	-13.6	.	-0.02
CCOC(=O)c1c(NC(=O)CN2CCN(C)CC2)sc(C(=O)Nc2ccccc2)c1C	99.5*	-2.19	-0.398	5.6	-35.3	-0.89
CC(=O)c1ccc(N2CCN(C(=O)c3ccc(Cn4c(=S)[nH]c5ccc(N6CCOCC6)cc5c4=O)cc3)CC2)cc1	97.9*	0.663	0.104	-6.8	18.2	-1.14
Cn1c(CCNC(=O)OC(C)(C)C)n[nH]c1=S	-0.6	.	-0.0152	0.4	-66.7	0.48
COc1ccc(NS(=O)(=O)c2cccc(NC(=O)c3cnccn3)c2)cc1Br	100.0*	-0.378	-0.0829	13.6	5.3	-0.51
CCS(=O)(=O)N1Cc2ccccc2CC1C(=O)OCC(=O)Nc1ccc(C)cc1 (stereo not drawn)	-1.4	-0.166	.	2.2	-7.1	5.05*
CC(C)=NNc1nc(-c2ccccc2)cs1	89.5*	-0.578	-1.18	5.3	-41.9	.
O=C(N/N=C/c1ccco1)C(O)c1ccccc1 (stereo not drawn)	.	-0.246	0.553	.	.	0.4
Cc1cc2nc(CCN3CCOCC3)n(S(=O)(=O)c3ccc(C(C)(C)C)cc3)c2cc1C	26.7	-0.0465	-0.284	14.2	85.7*	-0.71
O=C(CSc1ccc(-c2ccncc2)nn1)N1CCCC1	8.2	.	0.0262	19.6	6.7	0.47
CCCCCCOC(=O)Sc1nc2ccccc2o1	1.1	-2.11	-0.186	-16.2	-67.9	0.47
CSc1ccc(-c2nc3cnccn3c2Nc2ccc3c(c2)OCO3)cc1	100.3*	-2.76	-0.64	20.7	-20.0	.
O=C(NCc1ccccc1)NC(O)C(Cl)(Cl)Cl (stereo not drawn)	-6.9	0.576	.	-31.4	41.5	0.96
CCCCn1c(C)cc(C)c(S(=O)(=O)c2ccccc2C)c1=O	97.2*	1.91	-0.733	38.5	0.0	-0.35
Cc1ccc(NC(=O)CSc2nc(=O)cc(N)n2CCc2ccccc2)cc1	-1.3	-1.2	-1.09	8.8	.	0.96
Cc1cc(-c2n[nH]c(=S)n2/N=C/c2ccc(Br)s2)n[nH]1	-6.0	.	10.3*	9.5	2.0	.
CC(=O)[C@H]1[C@@H]2C(=O)N(c3cccc(Cl)c3)C(=O)[C@@H]2[C@H]2c3ccccc3C=CN21	-2.8	-0.763	.	-48.8	.	0.32
O=C(CC(=O)N/N=C\c1c(Cl)cccc1Cl)NCc1ccccc1	-2.8	.	.	5.3	6.7	-0.23
COc1ccc(NC(=S)NCc2ccc3c(c2)OCO3)cc1	-2.3	0.391	-0.648	3.5	.	0.25
Oc1cccc2ccc[n+](CC(O)Cn3c4ccccc4c4ccccc43)c12 (stereo not drawn)	90.7*	-0.377	-0.217	-5.6	-27.0	0.07
Cc1ccc(Cn2nc(C)c(NC(=O)CCCn3nc(C)c([N+](=O)[O-])c3C)c2C)cc1	51.5*	.	0.0625	-1.5	0.0	-0.49
CCOC(=O)c1cc2c(C)nn(-c3ccccc3)c2s1	1.6	-0.11	0.401	-3.4	31.2	.
SMILES	Lmaj promast	ROMK primary	KCC2 mod	WT yeast gro inh	INS promoter inh	Insulin prom up
Cc1ccc(SCCCCN2CCNCC2)cc1	99.8*	-0.714	-0.0344	0.3	50.6	0.09
CC1CCCN(C(=O)C2CCN(CC3CC=CCC3)CC2)C1 (stereo not drawn)	94.3*	-0.302	-3.67	0.1	.	-0.27
COc1cnc(-c2ccccn2)nc1Sc1cccc(Cl)c1	100.4*	.	-0.293	23.6	.	.
COc1ccc2c(C)cc(N3CCCCCC3)nc2c1	60.6*	.	-1.94	3.3	50.0	1.05
O=C1c2ccccc2C(O)(c2ncc[nH]2)N1C1CCCCC1 (stereo not drawn)	-2.9	-0.0285	.	9.2	0.0	0.4
CC(=O)c1c(N2CCOCC2)nc(=O)n(-c2ccccc2)c1C	-3.2	0.51	0.449	-8.6	-19.4	0.65
CC1CCCCN1S(=O)(=O)c1ccc(NC(=O)c2cccs2)cc1 (stereo not drawn)	4.2	-0.86	.	-5.8	6.7	0.35
CN(c1ccccc1)S(=O)(=O)c1ccc(Cl)c(C(=O)Nc2nc3ccccc3[nH]2)c1	99.2*	0.00904	-4.35	-1.4	9.1	-0.7
CC(Oc1ccc2ccc(=O)oc2c1)C(=O)c1ccccc1 (stereo not drawn)	68.9*	-0.0636	-0.135	-18.2	23.1	-0.06
COc1cc(NC(=O)CN2C(=O)CN(C)C2=O)c(C)cc1[N+](=O)[O-]	1.2	-0.259	0.939	7.3	.	0.8
CCc1ccc(-c2nn(-c3cc(Cl)ccc3[N+](=O)[O-])c(=O)c3ccccc23)cc1	9.1	-0.693	.	10.9	-53.9	-1.98
CCOC(=O)C1CCCN(C(=O)CSCc2ccccc2)C1 (stereo not drawn)	-5.2	.	0.761	16.8	41.0	0.66
Cc1ccccc1N1C(=O)C(Oc2ccc(Cl)cc2)C1CNC(C)(C)C (stereo not drawn)	87.4*	-1.06	1.33	17.2	0.0	-0.43
O=C(Nc1cc(Sc2nc3ccccc3s2)cc([N+](=O)[O-])c1)c1cccc(F)c1F	73.2*	.	-2.43	22.2	.	-0.12
O=C(Nc1ncc2c(n1)-c1ccccc1CC2)c1ccc(Cl)cc1	5.9	.	-2.05	16.6	-64.3	.
COC(=O)C1=C(C)N=C2SC(C#N)=C(N)N2C1c1ccc(OCc2ccccc2)cc1 (stereo not drawn)	97.7*	.	1.15	26.4	16.7	0
Cc1ccc(NC(=S)NC2CCN(Cc3ccccc3)CC2)cc1C	94.0*	0.105	-1.72	10.8	.	-0.27
COc1ccc(N2Cc3cccc(C(=O)N4CCN(C(=O)c5ccco5)CC4)c3C2=O)cc1	-2.9	.	.	5.8	.	-0.76
N#CCCCN1C(=O)C(=C(C#N)C#N)c2ccccc21	-7.6	-0.146	0.0196	4.3	.	0.18
CCOC(=O)c1[nH]c(C)c(C(=O)c2cc(F)ccc2F)c1C	4.2	.	-0.0135	9.9	70.3*	-1.82
Cc1ccc(CC2CC(=O)N(CCc3ccc4c(c3)OCO4)C2=O)cc1 (stereo not drawn)	60.4*	0.177	.	7.0	.	-0.98
COc1ccc(-c2nc(C#N)c(NCc3cccnc3)o2)cc1OC	95.6*	.	0.00691	-24.3	11.1	-1.14
O=C(Nc1ccc(-c2nc3ccccc3[nH]2)cc1)c1ccc(N2C(=O)CCC2=O)cc1	50.0*	0.906	-1.2	-2.1	0.0	-0.42
COc1ccc(NS(=O)(=O)c2cccc(C(=O)N/N=C(\C)c3ccc(-n4ccnc4)cc3)c2)cc1	-3.8	1.12	1.24	7.2	1.8	.
COc1ccc(-n2nc([N+](=O)[O-])c(=NCc3ccco3)n2O)cc1	14.9	-0.289	-0.158	-12.7	-40.0	.
CCc1cc(C(=O)OC)c(NC(=O)C2CC(=O)NN2Cc2ccccc2)s1 (stereo not drawn)	99.3*	.	.	3.1	-96.7	-0.2
Cn1cccc1Cc1nnc(SCC(=O)NCc2ccco2)n1CCc1ccccc1	-3.4	.	.	9.2	-81.8	0.24
Cc1ccc(-c2csc(NC(=O)C[n+]3cc(-c4ccc(C)cc4)n4c3CCC4)n2)cc1	.	.	-1.54	.	.	-0.12
